Assay results published in PubChem BioAssay (EPA / NIEHS).
“And” between values parts separate entries of the source, which are not always exact repeats. Equal entries are not always repeated. Inconclusive results are not listed. Where a structure was tested more than once in an assay, its records may differ in their call. The source made the active and inactive calls. The calls were made as follows: active = hit-call score of the fitted dose curve at least 0.9, where 1 is the maximum; inconclusive = response in the unintended direction; inactive = score below 0.9.

How the values were obtained:
[1] = system: NCBI gene 100848466; assay: NVS_NR_bPR: NovaScreen (NVS) Nuclear Receptor Binding Assay for bovine Progextron Receptor (PR) (AID 2283343);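 as to AC50: actives lower bound radioligand signal below DMSO meaning displacement of the label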
Outline: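 Bovine uterine membrane preparation, cell-free; radioligand competitive displacement measured by scintillation counting 18 hours after dosing. Loss of signal versus DMSO baseline indicates binding; primary HTS single concentration 25 uM in duplicate, actives followed in concentration series.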

[2] = target: Estrogen receptor (Homo sapiens) (UniProt P03372); assay: OT_ER_ERaERa_1440: Odyssey Thera (OT) 24-hour HEK293T Protein-Complementation Assay for Estrogen Receptor-alpha/-alpha Homodimer (AID 2283349);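 also: hits raise fluorescence above DMSO for agonists and antagonists alike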
Outline: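 Readout is the rise in mean fluorescence from reporter fragment complementation when ERα LBD (aa 310-547) units dimerize in HEK293T cells. Measured 24 h after dosing and analysed as increase over DMSO control.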

[3] = target: Bile acid receptor (Homo sapiens) (UniProt Q96RI1); assay: NVS_NR_hFXR_Antagonist: NovaScreen (NVS) Nuclear Receptor Binding Assay for human Farnesoid X Receptor Antagonism (FXR) (AID 2283350)
Outline: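 Cell-free TR-FRET ligand-binding read-out on human FXR (NR1H4) in antagonist mode, measured 1 h after dosing. Primary screen in duplicate at 25 uM, actives retested in concentration series; signal loss scored versus DMSO.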

[4] = target: Estrogen receptor (Homo sapiens) (UniProt P03372); assay: OT_ER_ERaERa_0480: Odyssey Thera (OT) 8-hour HEK293T Protein-Complementation Assay for Estrogen Receptor-alpha/-alpha Homodimer (AID 2283351);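 also: rise in fluorescence from reassembled reporter fragments on ERα LBD homodimer in nucleus or whole cell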
Outline: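 The readout is complementation of fragments fused to the human ER alpha ligand-binding domain (aa 310-547), stably expressed in HEK293T cells. After 8 h of exposure, the increase in nuclear/cytoplasmic fluorescence was measured by laser scanning cytometry and fitted relative to DMSO.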

[5] = target: Estrogen receptor (Homo sapiens) + Estrogen receptor beta (Homo sapiens) (UniProt P03372+Q92731); assay: OT_ER_ERaERb_0480: Odyssey Thera (OT) 8-hour HEK293T Protein-Complementation Assay for Estrogen Receptor-alpha/-beta Heterodimer (AID 2283352)
Outline: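 HEK293T protein-fragment complementation assay of ER-alpha/ER-beta LBD heterodimerisation, read 8 h after dosing. Mean nuclear/cytoplasmic fluorescence intensity measured by laser scanning cytometry; gain of signal fitted relative to DMSO.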

[6] = target: bovine Estrogen Receptor (ER), ESR1 (gene 407238) (UniProt P49884); assay: NVS_NR_bER: NovaScreen (NVS) Nuclear Receptor Binding Assay for bovine Estrogen Receptor (ER) (AID 2283345);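 also: actives lower the bound radioligand count which means they displace the ER ligand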
Outline: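 Bovine uterine membranes; tritiated or iodinated radioligand; competitive displacement; 18 h; scintillation read; DMSO negative control; 25 uM duplicates, then concentration series for actives.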

[7] = target: Estrogen receptor (Homo sapiens) (UniProt P03372); assay: NVS_NR_hER: NovaScreen (NVS) Nuclear Receptor Binding Assay for human Estrogen Receptor (ER) (AID 2283348)
Outline: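 Cell-free radioligand binding with protein extracted from MCF7 cells; scintillation counting 18 hours after dosing. Loss of signal versus DMSO baseline read as displacement; primary single-concentration screen at 25 uM in duplicate, actives retested in concentration series.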

[8] = target: Androgen Receptor/SRC-1 Co-activator, AR (gene 367) (UniProt P10275); assay: OT_AR_ARSRC1_0960: Odyssey Thera (OT) 16-hour HEK293T Protein-Complementation Assay for Androgen Receptor/SRC-1 Co-activator (AID 2283353);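 also: actives raise the signal above DMSO so potency reflects increased AR and SRC-1 complex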
Outline: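 HEK293T cells stably expressing AR and SRC-1 fused to Venus YFP fragments, imaged 16 h after dosing. Nuclear/cytoplasmic fluorescence ratio at 488 nm from at least 400 cells per image; gain of signal relative to DMSO.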

[9] = target: chimpanzee Androgen Receptor (AR), AR (gene 747460) (UniProt O97775); assay: NVS_NR_cAR: NovaScreen (NVS) Nuclear Receptor Binding Assay for chimpanzee Androgen Receptor (AR) (AID 2283346);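 also: radioligand displacement from AR measured by scintillation counting in a cell-free assay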
Outline: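 Cell-free radioligand displacement using receptor protein extracted from Sf9/Sf21 cells; bound radioligand measured by scintillation counting 72 hours after chemical dosing. Loss of signal versus DMSO baseline indicates binding; primary screen single-concentration in duplicate at 25 uM, actives followed in concentration series.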

[10] = target: Bile acid receptor (Homo sapiens) (UniProt Q96RI1); assay: NVS_NR_hFXR_Agonist: NovaScreen (NVS) Nuclear Receptor Binding Assay for human Farnesoid X Receptor Agonism (FXR) (AID 2283347)
Description: NVS_NR_hFXR_Agonist is a biochemical, single-readout assay that uses extracted gene-proteins in a cell-free assay. Measurements were taken 1 hour after chemical dosing in a 384-well plate.NVS_NR_hFXR_Agonist is one of one assay component(s) measured or calculated from the NVS_NR_hFXR_Agonist assay. It is designed to make measurements of fluorescent resonance energy transfer, a form of binding reporter, as detected with fluorescent resonance energy transfer signals by Time-Resolved Fluorescence Resonance Energy Transfer (TR-FRET) technology.Data from the assay component NVS_NR_hFXR_Agonist was analyzed into 1 assay endpoint. This assay endpoint, NVS_NR_hFXR_Agonist, was analyzed in the positive analysis fitting direction relative to DMSO as the negative control and baseline of activity. Using a type of binding reporter, gain-of-signal activity can be used to understand changes in the binding as they relate to the gene NR1H4. Furthermore, this assay endpoint can be referred to as a primary readout, because the performed assay has only produced 1 assay endpoint. To generalize the intended target to other relatable targets, this assay endpoint is annotated to the nuclear receptor intended target family, where the subfamily is non-steroidal.
Binding assays used specific radioligands (tritiated, iodinated) with non-radioactive competitive displacement ligands in agonist or antagonist protocols (as indicated) and various reference compounds and inhibitors to titrate specific binding to receptors and transporters. Most enzyme assays (CYPs, kinases, phosphatases, proteases, HDACs) used recombinant protein and specific substrates (fluorescence mostly, some colorimetric and radioactive) and inhibitors, followed by a biochemical separation of substrate and product. All assays for the biochemical HTS were initially run in duplicate at a single concentration (10 uM for CYP450 assays and 25 uM for all others). […] Each assay was run with positive and negative controls, and concurrent controls on every plate. The follow-up (secondary) screen tested active chemical-pairs in concentration series, as well as a few additional assays not tested in the primary screen, some selected negative inactives, and several cases re-run in the concentration series for confirmatory purposes.

Measured: AC50

Chain of Androgen Receptor/SRC-1 Co-activator, AR (gene 367) (P10275 whole entry, looked up, the tested form may be a part): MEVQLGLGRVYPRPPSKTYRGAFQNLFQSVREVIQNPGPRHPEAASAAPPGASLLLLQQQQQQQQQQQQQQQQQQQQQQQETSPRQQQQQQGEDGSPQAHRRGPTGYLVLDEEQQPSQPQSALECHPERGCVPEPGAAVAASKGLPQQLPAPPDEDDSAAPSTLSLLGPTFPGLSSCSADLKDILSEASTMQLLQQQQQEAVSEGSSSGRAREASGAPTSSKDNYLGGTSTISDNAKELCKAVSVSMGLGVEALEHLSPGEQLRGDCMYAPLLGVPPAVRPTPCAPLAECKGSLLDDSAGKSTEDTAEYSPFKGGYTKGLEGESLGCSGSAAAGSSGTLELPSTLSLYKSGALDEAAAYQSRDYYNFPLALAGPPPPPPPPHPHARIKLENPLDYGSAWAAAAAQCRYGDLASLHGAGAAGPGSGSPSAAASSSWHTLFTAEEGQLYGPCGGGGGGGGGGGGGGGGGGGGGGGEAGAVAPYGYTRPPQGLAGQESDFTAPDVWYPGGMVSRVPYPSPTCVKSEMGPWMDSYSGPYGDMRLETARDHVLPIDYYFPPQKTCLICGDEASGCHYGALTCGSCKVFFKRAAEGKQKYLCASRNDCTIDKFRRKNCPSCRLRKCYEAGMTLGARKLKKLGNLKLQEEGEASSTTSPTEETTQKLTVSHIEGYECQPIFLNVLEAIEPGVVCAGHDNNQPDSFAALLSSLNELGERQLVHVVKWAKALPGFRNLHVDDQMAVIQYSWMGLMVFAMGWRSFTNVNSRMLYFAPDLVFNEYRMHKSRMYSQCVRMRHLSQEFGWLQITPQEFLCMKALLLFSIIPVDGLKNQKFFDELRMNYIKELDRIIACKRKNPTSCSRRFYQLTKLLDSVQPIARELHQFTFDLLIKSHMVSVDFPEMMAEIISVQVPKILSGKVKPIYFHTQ
Chain of chimpanzee Androgen Receptor (AR), AR (gene 747460) (O97775 whole entry, looked up): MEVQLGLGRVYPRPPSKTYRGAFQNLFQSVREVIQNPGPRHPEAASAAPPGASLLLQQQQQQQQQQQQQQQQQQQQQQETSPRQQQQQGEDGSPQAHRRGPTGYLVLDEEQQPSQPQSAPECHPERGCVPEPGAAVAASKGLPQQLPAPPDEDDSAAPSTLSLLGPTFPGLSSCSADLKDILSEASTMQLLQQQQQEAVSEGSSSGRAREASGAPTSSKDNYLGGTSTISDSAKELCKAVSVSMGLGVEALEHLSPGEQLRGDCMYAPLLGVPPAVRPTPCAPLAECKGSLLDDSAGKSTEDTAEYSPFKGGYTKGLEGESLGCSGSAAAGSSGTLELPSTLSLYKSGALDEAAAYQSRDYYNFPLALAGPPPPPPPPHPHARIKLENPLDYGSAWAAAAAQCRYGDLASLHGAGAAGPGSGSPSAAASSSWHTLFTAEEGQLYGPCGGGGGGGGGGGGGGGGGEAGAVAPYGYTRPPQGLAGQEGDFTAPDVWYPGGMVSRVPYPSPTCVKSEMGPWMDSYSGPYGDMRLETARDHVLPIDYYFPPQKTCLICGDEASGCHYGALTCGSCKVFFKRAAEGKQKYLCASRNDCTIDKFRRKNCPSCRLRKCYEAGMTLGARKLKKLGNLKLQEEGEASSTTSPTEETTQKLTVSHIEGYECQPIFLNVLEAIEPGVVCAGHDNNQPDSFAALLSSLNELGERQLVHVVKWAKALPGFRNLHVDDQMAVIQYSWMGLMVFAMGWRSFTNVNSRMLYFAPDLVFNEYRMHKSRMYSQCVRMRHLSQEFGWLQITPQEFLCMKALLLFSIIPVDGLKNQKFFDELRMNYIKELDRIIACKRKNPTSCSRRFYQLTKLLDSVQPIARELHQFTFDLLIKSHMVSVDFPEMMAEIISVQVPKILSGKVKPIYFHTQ
Chain of bovine Estrogen Receptor (ER), ESR1 (gene 407238) (P49884 whole entry, looked up): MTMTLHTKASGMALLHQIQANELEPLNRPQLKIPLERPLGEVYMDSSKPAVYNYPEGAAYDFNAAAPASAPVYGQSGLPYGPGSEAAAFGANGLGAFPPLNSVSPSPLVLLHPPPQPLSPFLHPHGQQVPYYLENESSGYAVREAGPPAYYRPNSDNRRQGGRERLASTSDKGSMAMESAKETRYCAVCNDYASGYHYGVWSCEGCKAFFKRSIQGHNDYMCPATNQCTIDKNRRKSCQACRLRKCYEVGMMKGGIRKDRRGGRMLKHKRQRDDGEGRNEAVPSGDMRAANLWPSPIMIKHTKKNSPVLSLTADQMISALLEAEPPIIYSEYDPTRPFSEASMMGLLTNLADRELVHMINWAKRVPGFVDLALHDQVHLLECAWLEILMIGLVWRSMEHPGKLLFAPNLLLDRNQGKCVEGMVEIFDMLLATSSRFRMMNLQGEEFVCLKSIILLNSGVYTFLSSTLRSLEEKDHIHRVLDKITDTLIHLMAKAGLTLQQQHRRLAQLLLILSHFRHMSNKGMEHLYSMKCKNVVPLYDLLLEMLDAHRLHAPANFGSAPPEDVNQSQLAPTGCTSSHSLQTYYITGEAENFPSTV
Chain of Estrogen receptor (Homo sapiens) + Estrogen receptor beta (Homo sapiens) (P03372 whole entry, looked up, the tested form may be a part): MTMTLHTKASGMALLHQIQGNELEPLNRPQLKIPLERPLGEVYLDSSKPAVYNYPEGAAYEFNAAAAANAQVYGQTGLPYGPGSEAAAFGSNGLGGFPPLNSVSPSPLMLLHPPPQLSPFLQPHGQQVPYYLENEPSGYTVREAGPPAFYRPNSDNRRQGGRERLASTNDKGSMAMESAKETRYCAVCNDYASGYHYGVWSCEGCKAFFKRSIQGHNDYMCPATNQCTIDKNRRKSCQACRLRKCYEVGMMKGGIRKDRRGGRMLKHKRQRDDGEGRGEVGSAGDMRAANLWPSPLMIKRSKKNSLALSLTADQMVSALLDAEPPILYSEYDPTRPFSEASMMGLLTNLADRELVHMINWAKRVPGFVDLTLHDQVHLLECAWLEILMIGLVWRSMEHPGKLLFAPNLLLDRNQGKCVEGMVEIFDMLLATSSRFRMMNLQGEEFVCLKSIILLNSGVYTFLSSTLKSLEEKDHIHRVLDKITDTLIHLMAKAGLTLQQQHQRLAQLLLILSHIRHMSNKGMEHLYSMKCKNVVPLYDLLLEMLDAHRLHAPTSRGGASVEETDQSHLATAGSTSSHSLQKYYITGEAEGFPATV
Chain of Estrogen receptor (Homo sapiens) + Estrogen receptor beta (Homo sapiens) (Q92731 whole entry, looked up, the tested form may be a part): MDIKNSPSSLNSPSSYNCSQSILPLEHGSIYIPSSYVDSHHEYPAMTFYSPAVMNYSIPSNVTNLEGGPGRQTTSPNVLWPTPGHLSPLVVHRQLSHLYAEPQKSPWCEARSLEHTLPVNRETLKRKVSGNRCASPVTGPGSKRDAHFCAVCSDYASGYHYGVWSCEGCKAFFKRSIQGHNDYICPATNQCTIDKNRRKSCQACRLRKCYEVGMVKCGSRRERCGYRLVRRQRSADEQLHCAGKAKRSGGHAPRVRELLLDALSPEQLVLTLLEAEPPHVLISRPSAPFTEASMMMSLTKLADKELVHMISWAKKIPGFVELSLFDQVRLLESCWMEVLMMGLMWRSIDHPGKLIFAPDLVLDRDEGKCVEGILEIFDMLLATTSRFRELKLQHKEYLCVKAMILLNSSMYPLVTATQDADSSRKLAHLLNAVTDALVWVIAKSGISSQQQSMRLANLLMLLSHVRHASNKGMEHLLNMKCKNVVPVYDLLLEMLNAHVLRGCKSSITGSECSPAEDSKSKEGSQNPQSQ
Chain of Estrogen receptor (Homo sapiens) (P03372 whole entry, looked up, the tested form may be a part): as the sequence (P03372 whole entry, looked up, the tested form may be a part) above
Chain of Bile acid receptor (Homo sapiens) (Q96RI1 whole entry, looked up): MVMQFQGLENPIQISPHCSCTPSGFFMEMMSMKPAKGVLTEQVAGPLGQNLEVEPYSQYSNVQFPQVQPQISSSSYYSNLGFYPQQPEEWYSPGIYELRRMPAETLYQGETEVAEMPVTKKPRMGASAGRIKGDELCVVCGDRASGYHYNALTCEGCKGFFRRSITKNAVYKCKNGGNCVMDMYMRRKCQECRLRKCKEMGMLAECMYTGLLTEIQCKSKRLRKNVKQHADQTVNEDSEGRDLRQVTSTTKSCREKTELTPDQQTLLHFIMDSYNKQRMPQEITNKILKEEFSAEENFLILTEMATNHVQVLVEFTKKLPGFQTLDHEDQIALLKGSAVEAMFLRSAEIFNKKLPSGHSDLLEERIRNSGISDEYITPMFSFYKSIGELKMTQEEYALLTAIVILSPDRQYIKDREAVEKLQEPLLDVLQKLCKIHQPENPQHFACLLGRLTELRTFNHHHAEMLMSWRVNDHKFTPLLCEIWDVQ

C#CCOS(=O)OC1CCCCC1Oc1ccc(C(C)(C)C)cc1 (configuration not stated)
inactive: [1] | [2] | [3] | [4] | [5]

CO/C=C(/C(=O)OC)c1ccccc1Oc1cc(Oc2ccccc2C#N)ncn1
inactive: [1] | [6] | [7] | [2] | [4] | [8]

CCCCOC(=O)c1ccccc1C(=O)OCCCC
inactive: [1] | [6] | [9] | [7]
active: [2] 35.4 µM and 46.5 µM and 60 µM | [4] 46.7 µM and 37.4 µM and 35.4 µM | [5] 33.1 µM and 25.9 µM and 23.5 µM

CCCC1COC(Cn2cncn2)(c2ccc(Cl)cc2Cl)O1 (configuration not stated)
inactive: [2] | [4]
active: [1] 17.9 µM | [9] 9.99 µM | [8] 34.3 µM

COc1cnc(OC)n2nc(NS(=O)(=O)c3c(OCC(F)F)cccc3C(F)(F)F)nc12
inactive: [6] | [7] | [2] | [4] | [5]

CNC(=O)ON=CC(C)(C)SC
inactive: [1] | [2] | [4]

OC(c1ccc(Cl)cc1)(c1cncnc1)c1ccccc1Cl (configuration not stated)
inactive: [6] | [9] | [7] | [2] | [4]
active: [5] 11.9 µM

CCOC(=O)CC(SP(=S)(OC)OC)C(=O)OCC (configuration not stated)
inactive: [1] | [7] | [2] | [4] | [8]

CCCN(CCC)c1c([N+](=O)[O-])cc(S(N)(=O)=O)cc1[N+](=O)[O-]
inactive: [6] | [7] | [2] | [3] | [4]
active: [3] 26.4 µM

CCCCC(CC)COC(=O)c1ccccc1C(=O)OCC(CC)CCCC (configuration not stated)
active: [2] 66 µM | [5] 66.9 µM
inactive: [1] | [6] | [7] | [4]

COc1ccc(C(c2ccc(OC)cc2)C(Cl)(Cl)Cl)cc1
active: [7] 4.64 µM and 5.49 µM and 13.9 µM | [2] 13.8 µM and 21.6 µM and 14.4 µM | [4] 13 µM and 12.5 µM and 10.8 µM | [5] 4.23 µM and 12.5 µM and 9.58 µM
inactive: [1] | [6] | [7] | [3]

C=CC1(C)OC(=O)N(c2cc(Cl)cc(Cl)c2)C1=O (configuration not stated)
not listed: [3] | [8] | [10]
inactive: all other assays above

CCCCNC(=O)OCC#CI
inactive: [1] | [6] | [7] | [2] | [4]

Oc1ccccc1-c1ccccc1
inactive: [2] | [4] | [5]
active: [1] 31.3 µM | [9] 11.2 µM and 25.5 µM | [5] 66 µM

CCOP(=S)(OCC)SCn1c(=O)oc2cc(Cl)ccc21
inactive: [2] | [4]
active: [1] 2.98 µM

COc1nc(C)nc(NC(=O)NS(=O)(=O)c2ccccc2Cl)n1
inactive: [6] | [7]

Cc1c(F)c(F)c(COC(=O)C2C(/C=C(\Cl)C(F)(F)F)C2(C)C)c(F)c1F (configuration not stated)
inactive: [6] | [7] | [2] | [4] | [5]

C=CCC1=C(C)C(OC(=O)C2C(C=C(C)C)C2(C)C)CC1=O (configuration not stated)
inactive: [6] | [9] | [10] | [7] | [2] | [4]

COC(=O)c1ccccc1C(=O)OC
inactive: [1] | [10] | [2] | [3] | [4] | [5]

CON(C)C(=O)Nc1ccc(Cl)c(Cl)c1
inactive: [1] | [7] | [2] | [4]
active: [9] 15.3 µM
